Data taken from PubChem BioAssay AID1159580 (chemical genetic matrix, 2015).
Values joined by “and” are separate entries in the source; they are usually repeats but may differ in a detail not shown here. Equal values may be shown once. Screen size: about 5,500 compounds; about 2,000 (36%) were called active. Not shown: some 18% with an inconclusive outcome. Rule as the data show it: active = normalized growth mostly below about 0.91 (no sharp cut-off); inconclusive = no clear call, values can overlap the other calls; inactive = mostly above about 0.92. Some of the results follow.

Test: chemical genetic growth profiling, strain panel (AID 1159580);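 also: tested at 20 µM; growth read once vehicle control cultures reached saturation at 30 °C; 1 = growth at the plate median or of vehicle wells; lower values mean less growth of the strain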
Settings: S. cerevisiae deletion strains, growth OD

Measured: normalized growth

CO[C@@H]1[C@@H](OC(N)=O)[C@@H](O)[C@H](Oc2ccc3c(O)c(NC(=O)c4ccc(O)c(CC=C(C)C)c4)c(=O)oc3c2C)OC1(C)C
inactive: locus YAL013W, strain DEP1, hits give low values 1.02 | locus YAL021C, strain ccr4, hits give low values 1.03 | locus YAL026C, strain drs2, hits give low values 1.02 | locus YAL030W, strain snc1, hits give low values 1.03 | locus YBL061C, strain skt5, hits give low values 1.02 | locus YBR009C, strain hhf1, hits give low values 1.02 | locus YBR021W, strain FUR4, hits give low values 1.04 | locus YBR023C, strain chs3, hits give low values 1.04 | locus YBR171W, strain sec66, hits give low values 1.06 | locus YBR229C, strain ROT2, hits give low values 1.01 | locus YBR231C, strain swc5, hits give low values 1.04 | locus YBR279W, strain paf1, hits give low values 1.05 | locus YCL011C, strain gbp2, hits give low values 1.03 | locus YCL016C, strain dcc1, hits give low values 1.04 | locus YCL029C, strain bik1, hits give low values 0.995 | locus YCL061C, strain MRC1, hits give low values 1.03 | locus YCL069W, strain vba3, hits give low values 1.03 | locus YCR088W, strain abp1, hits give low values 1.04 | locus YDL005C, strain med2, hits give low values 1.04 | locus YDL035C, strain GPR1, hits give low values 1.01 | locus YDL040C, strain nat1, hits give low values 1.03 | locus YDL074C, strain BRE1, hits give low values 0.955 | locus YDL101C, strain DUN1, hits give low values 1.02 | locus YDL134C, strain PPH21, hits give low values 1.01 | locus YDL185W, strain tfp1, hits give low values 0.945 | locus YDL192W, strain arf1, hits give low values 0.988 | locus YDR001C, strain nth1, hits give low values 1.03 | locus YDR069C, strain doa4, hits give low values 1.01 | locus YDR101C, strain arx1, hits give low values 1.01 | locus YDR137W, strain rgp1, hits give low values 0.998 | locus YDR150W, strain NUM1, hits give low values 1.02 | locus YDR159W, strain sac3, hits give low values 0.98 | locus YDR162C, strain NBP2, hits give low values 0.968 | locus YDR195W, strain ref2 1.04 | locus YDR297W, strain sur2, hits give low values 1.03 | locus YDR318W, strain mcm21, hits give low values 0.991 | locus YDR334W, strain swr1, hits give low values 1.03 | locus YDR335W, strain msn5, hits give low values 1.06 | locus YDR388W, hits give low values 0.991 | locus YDR392W, strain spt3, hits give low values 0.999 | locus YDR502C, strain sam2, hits give low values 0.999 | locus YEL003W, strain gim4, hits give low values 0.999 | locus YEL037C, strain rad23, hits give low values 1.04 | locus YEL061C, strain CIN8 (second series), hits give low values 1.02 | locus YEL061C, strain CIN8, hits give low values 0.992 | locus YER015W, strain faa2, hits give low values 1.04 | locus YER016W, strain bim1, hits give low values 1.03 | locus YER110C, hits give low values 0.985 | locus YER111C, strain swi4, hits give low values 1.03 | locus YER155C, strain BEM2 (second series), hits give low values 1.06 | locus YER155C, strain BEM2, hits give low values 1.04 | locus YER167W, strain BCK2, hits give low values 1.02 | locus YFR010W, strain ubp6, hits give low values 1.02 | locus YGL078C, strain dbp3, hits give low values 0.954 | locus YGL086W, strain mad1, hits give low values 1.02 | locus YGL167C, strain pmr1, hits give low values 1.02 | locus YGL173C, strain kem1, hits give low values 1.05 | locus YGL227W, strain vid30, hits give low values 1.03 | locus YGL240W, strain doc1, hits give low values 1.01 | locus YGL248W, strain PDE1, hits give low values 1.02 | locus YGL253W, strain hxk2, hits give low values 1 | locus YGR078C, strain PAC10, hits give low values 1.01 | locus YGR135W, strain pre9, hits give low values 0.993 | locus YGR229C, strain SMI1, hits give low values 1.01 | locus YGR252W, strain gcn5, hits give low values 1.16 | locus YHR013C, strain ard1, hits give low values 1.05 | locus YHR027C, strain rpn1, hits give low values 1.04 | locus YHR030C, strain SLT2, hits give low values 1.02 and 0.882 | locus YHR079C, strain IRE1 (second series), hits give low values 0.986 | locus YHR079C, strain IRE1, hits give low values 0.87 | locus YHR094C, strain hxt1, hits give low values 0.995 | locus YHR129C, strain ARP1, hits give low values 1 | locus YHR142W, strain chs7, hits give low values 1.01 | locus YHR200W, strain rpn10, hits give low values 0.989 | locus YIL066C, strain RNR3, hits give low values 1.01 | locus YIL073C, strain SPO22, hits give low values 0.71 | locus YIL125W, strain kgd1, hits give low values 0.964 | locus YIR030C, strain dcg1, hits give low values 0.992 | locus YJL092W, strain hpr5, hits give low values 1.03 | locus YJL095W, strain BCK1 (second series), hits give low values 1.04 | locus YJL095W, strain BCK1, hits give low values 1.04 and 0.919 | locus YJL115W, strain asf1, hits give low values 1.04 | locus YJL129C, strain trk1, hits give low values 0.971 | locus YJL134W, strain LCB3, hits give low values 1.01 | locus YJL154C, strain vps35, hits give low values 1.04 | locus YJL164C, strain tpk1, hits give low values 1.02 | locus YJL166W, strain qcr8, hits give low values 1.04 | locus YJL168C, strain set2, hits give low values 0.988 | locus YJL187C, strain SWE1 (second series), hits give low values 1.01 | locus YJL187C, strain SWE1, hits give low values 1.03
